Records with an inconclusive call do not appear. Active and inactive are the calls of the source. Unless noted, the call rests on the fitted dose curve.
Columns and labels:
[1] = qHTS for Inhibitors of the Functional Ribonucleoprotein Complex (vRNP) of Lassa (LASV) Arenavirus: LASV Primary Screen - GLuc reporter signal (AID 1347082; calls by dose curve; tested in HEK293 reporter line; further: nearly all actives have a fitted effect of over 60% in size)
[2] = qHTS for Inhibitors of the Functional Ribonucleoprotein Complex (vRNP) of Lassa (LASV) Arenavirus: Viability assay - alamar blue signal for LASV Primary Screen (AID 1347083; calls by dose curve; tested in HEK293 reporter line; further: nearly all actives have a fitted effect of over 80% in size)
[3] = qHTS for Inhibitors of the Functional Ribonucleoprotein Complex (vRNP) of Lymphocytic Choriomeningitis Arenaviruses (LCMV): Viability assay - alamar blue signal for LCMV Primary Screen (AID 1347085; calls by dose curve; tested in HEK293 reporter line; further: nearly all actives have a fitted effect of over 80% in size)
[4] = molecular target: Nucleoprotein (Lymphocytic choriomeningitis virus (strain Armstrong)) (UniProt P09992); experiment: qHTS for Inhibitors of the Functional Ribonucleoprotein Complex (vRNP) of Lymphocytic Choriomeningitis Arenaviruses (LCMV): LCMV Primary Screen - GLuc reporter signal (AID 1347086); further: nearly all actives have a fitted effect of over 70% in size
Nucleoprotein (Lymphocytic choriomeningitis virus (strain Armstrong)), sequence (P09992 whole entry, looked up): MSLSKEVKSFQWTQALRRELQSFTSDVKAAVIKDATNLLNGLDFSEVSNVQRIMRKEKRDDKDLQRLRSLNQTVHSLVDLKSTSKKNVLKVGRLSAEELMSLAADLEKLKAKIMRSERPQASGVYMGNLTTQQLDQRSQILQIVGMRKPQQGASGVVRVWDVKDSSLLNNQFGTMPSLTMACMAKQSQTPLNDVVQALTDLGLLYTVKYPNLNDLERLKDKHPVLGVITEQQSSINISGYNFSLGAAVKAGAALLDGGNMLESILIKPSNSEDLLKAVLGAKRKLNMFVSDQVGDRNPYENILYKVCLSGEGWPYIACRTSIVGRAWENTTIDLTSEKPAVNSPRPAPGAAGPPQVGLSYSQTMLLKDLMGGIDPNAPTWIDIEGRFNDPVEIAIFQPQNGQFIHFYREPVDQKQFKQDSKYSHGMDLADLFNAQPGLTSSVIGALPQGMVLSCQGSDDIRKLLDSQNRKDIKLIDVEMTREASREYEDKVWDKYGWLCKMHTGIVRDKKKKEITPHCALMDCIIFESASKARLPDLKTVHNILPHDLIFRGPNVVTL

Measured: Potency
Potency means the concentration at half of the fitted maximal effect.

COc1cnc(NS(=O)(=O)c2ccc(N)cc2)nc1
inactive: all assays above

COc1ccc(-c2ccc3cc(C(=O)O)ccc3c2)cc1C12CC3CC(CC(C3)C1)C2
inactive: all assays above

Cc1cccc(C)c1NC(=O)c1cc(S(N)(=O)=O)c(Cl)cc1O
inactive: all assays above

OCCc1ccccc1
inactive: all assays above

CCCCCCCCCCCC(=O)[O][Sn]([CH2]CCC)([CH2]CCC)[O]C(=O)CCCCCCCCCCC
inactive: all assays above

Cc1nc2c([nH]1)c(=O)n(C)c(=O)n2Cc1ccco1
inactive: all assays above

CC(C(=O)O)c1ccc(C(=O)c2ccccc2)s1 (stereo not given)
inactive: all assays above

CC(C)(C)NC[C@H](O)COc1cccc2c1CCCC2=O
inactive: all assays above

O=C(O)c1cc(=O)c2c(OCC(O)COc3cccc4oc(C(=O)O)cc(=O)c34)cccc2o1
inactive: all assays above

Cc1cc(=O)oc2cc(O[C@@H]3SC[C@@H](O)[C@H](O)[C@H]3O)ccc12
inactive: all assays above

Cc1cccc(C)c1NC(=O)CN(CC(=O)O)CC(=O)O
inactive: all assays above

Cc1onc(-c2ccccc2)c1C(=O)Cl
inactive: all assays above

CCn1ccc(NS(=O)(=O)c2ccc(N)cc2)nc1=O
inactive: all assays above

O=C(O)c1cc(O)c(O)c(O)c1
inactive: all assays above

O=C(CCCl)NCCc1ccccc1
inactive: all assays above

CCCCOC(=O)c1ccc(O)cc1
inactive: all assays above

Cc1cccn2c(=O)c(-c3nnn[nH]3)cnc12
inactive: all assays above

CC(=O)Nc1ccc(C(=O)O)cc1
inactive: all assays above

CCOC(=O)c1cnc2c(cnn2CC)c1NN=C(C)C
inactive: all assays above

Oc1ccc(Cl)c2cccnc12
inactive: all assays above

CCOc1ccccc1OCC1CNCCO1 (stereo not given)
inactive: all assays above

C#CCC(Cc1cnc2nc(N)nc(N)c2n1)c1ccc(C(=O)N[C@@H](CCC(=O)O)C(=O)O)cc1 (stereo not given in full)
active: [1] 544 nM | [2] 273 nM | [3] 217 nM | [4] 306 nM

CNC[C@H](O)c1cccc(O)c1
inactive: all assays above

O=C(CN1CCNCC1)NC1CCCCC1
inactive: all assays above

COc1ccccc1N1CCN(CCCCNC(=O)c2ccc(-c3ccc(C(C)=O)cc3)cc2)CC1
inactive: all assays above

O=C(CCOCCOCCOCCOCCC(=O)Nc1c(I)cc(I)c(C(=O)O)c1I)Nc1c(I)cc(I)c(C(=O)O)c1I
inactive: all assays above

Nc1nc(N)nc(-c2cc(Cl)ccc2Cl)n1
inactive: all assays above

OC[C@H]1O[C@@H](Oc2ccc(O)cc2)[C@H](O)[C@@H](O)[C@@H]1O
inactive: all assays above

CC(=O)[C@@]1(O)CC[C@H]2[C@@H]3C[C@H](C)C4=CC(=O)C=C[C@]4(C)[C@@]3(F)[C@@H](O)C[C@@]21C
inactive: all assays above

COc1ccc(C2C(=O)c3ccccc3C2=O)cc1
inactive: all assays above

CCOc1cc(OCC)c(C(=O)CCC(=O)O)cc1OCC
inactive: all assays above

C=CCN1CCc2nc(N)sc2CC1
inactive: all assays above

Cc1nnc(SCC2=C(C(=O)O)N3C(=O)[C@@H](NC(=O)Cn4cnnn4)[C@H]3SC2)s1
inactive: all assays above

NNC(=O)c1ccncc1
inactive: all assays above

CN[C@@H]1[C@H](O)[C@H](NC)[C@H]2O[C@@]3(O)C(=O)C[C@@H](C)O[C@H]3O[C@@H]2[C@H]1O
inactive: all assays above

CCCOc1ccc2c(c1)CC[C@@H]1[C@@H]2CC[C@]2(C)C(OC)CC[C@@H]12 (stereo not given in full)
inactive: all assays above

CCOC(=O)c1ccc(OCCN2C[C@H](O)[C@@H](O)[C@H](O)[C@H]2CO)cc1
inactive: all assays above

COc1c2occc2c(OC)c2c(=O)cc(C)oc12
inactive: all assays above

Nc1ncnc2c1ncn2[C@@H]1O[C@H](COP(=O)(O)O)[C@@H](O)[C@H]1O
inactive: all assays above

CC(O)(P(=O)(O)O)P(=O)(O)O
inactive: all assays above

O=C1[C@@H]2[C@H]3CC[C@H](C3)[C@@H]2C(=O)N1CCCCN1CCN(c2ncccn2)CC1
inactive: all assays above

CC(CN(C)C)C(C)(O)Cc1ccc(Cl)cc1 (stereo not given)
inactive: all assays above

O=S(=O)(O)c1ccc2nc(-c3ccccc3)[nH]c2c1
inactive: all assays above

CC1(C)Oc2ccc(C#N)cc2[C@@H](N2CCCC2=O)[C@@H]1O
inactive: all assays above

CC(=O)Nc1ccc(OCC(O)CNC(C)C)cc1 (stereo not given)
inactive: all assays above

COc1ccc(NS(=O)(=O)c2ccc(N)cc2)nn1
inactive: all assays above

COc1ccc(CCN(C)CCCN2CCc3cc(OC)c(OC)cc3CC2=O)cc1OC
inactive: all assays above

CCCCCCCN(CC)CCCC(O)c1ccc(NS(C)(=O)=O)cc1 (stereo not given)
inactive: all assays above

Nc1ccc(S(=O)(=O)Nc2ccc(Cl)nn2)cc1
inactive: all assays above

OC1(c2ccc(Cl)cc2)CCNCC1
inactive: all assays above

COCCOCC(OC)OC
inactive: all assays above

CCNC(=O)/C=C/c1cccc(Br)c1
inactive: all assays above

O=c1[nH]cnc2nc[nH]c12
inactive: all assays above

CCN1CCC[C@H]1CNC(=O)c1c(O)c(Cl)cc(Cl)c1OC
inactive: all assays above

Cn1nnc2c(C(N)=O)ncn2c1=O
inactive: all assays above

Oc1cccc(O)c1
inactive: all assays above

COc1ccc2c(c1)CCCC2=O
inactive: all assays above

C/C(=N\O)[C@@H](C)NCC(C)(C)CN[C@H](C)/C(C)=N/O
inactive: all assays above

COc1cc(NS(=O)(=O)c2ccc(N)cc2)nc(C)n1
inactive: all assays above

CC(C)NCC(O)c1cc(O)cc(O)c1 (stereo not given)
inactive: all assays above
